The record followed here is paper PMC4552634, “A New Set of Chemical Starting Points with Plasmodium falciparum Transmission-Blocking Potential for Antimalarial Drug Discovery” (PLoS ONE, 2015).

Out of some 13,000 compounds screened, about 3,200 (25%) showed an effect of 50% or more. The list shows a part of the results.

The experiment concerns P. falciparum stage V gametocytes. The arrangement: BacTiter-Glo ATP luminescence viability of purified stage V gametocytes in 384-well plates, per cent inhibition versus DMSO. Conditions: 48 h, 5 µM; inhibitor.
For the molecule `Cc1[nH]c(C)c(-c2ccc(-c3cccc(OC(F)(F)F)c3)nc2)c(=O)c1Cl` [TCMDC-136286], the “% Inhibition” value was 5.058%.
`Cc1ccccc1C1CCN(C2CCC(NC(=O)c3csc(-c4cccc(Cl)c4)n3)CC2)CC1` (stereo not drawn) [TCMDC-134104]: the “% Inhibition” value is recorded as -68.67%.
With `Nc1nccc2ccc(-c3ccnc(NCc4cccnc4)n3)cc12` [TCMDC-136735], the “% Inhibition” value is -3.627%.
Turning to `CSc1c(CNCCCNc2cc(=O)c3ccccc3[nH]2)[nH]c2ccccc12` [TCMDC-140648], the “% Inhibition” value was found to be -17.76%.
Turning to `CNC(=O)c1ccc2[nH]cc(C3CCN(CC4CCN(C(=O)/C=C/c5ccc(Cl)c(Cl)c5)CC4)CC3)c2c1` [TCMDC-139980], the “% Inhibition” value was determined as -32.3%.
`Cc1cccc(C(=O)Nc2ccnc(N(C)CCCN(C)Cc3cccc(O)c3)c2)c1` [TCMDC-134953]: the “% Inhibition” value turned out to be -14.35%.
For `Cl.NC(=O)c1cnc2cc(-c3ccoc3)ccc2c1Nc1ccc(NC(=O)Nc2ccccc2Cl)cc1` [TCMDC-135442], the “% Inhibition” value was found to be 70.72%.
Take `Cc1ccc2nc3sc(C(=O)NCCCN4CCC(N5CCCCC5)CC4)cc3cc2c1` [TCMDC-125157]: the “% Inhibition” value is recorded as 73.7%.
For `O=C(c1ccc([N+](=O)[O-])o1)N1CCC(c2cn(Cc3cccc(F)c3)c3ccccc23)CC1` [TCMDC-124804], the “% Inhibition” value was 44.33%.
Take `COc1ccc2nccc([C@@H](O)CN3CCC(NCCOc4cccc(C(F)(F)F)c4Cl)CC3)c2c1` [TCMDC-140661]: the “% Inhibition” value is recorded as 20.87%.
As for `CN(C)CCN(C)Cc1nc(-c2ccc3c(Nc4ccc(Oc5ccccc5)cc4)ccnc3c2)cs1` [TCMDC-138408], the figure is 77.6%; as for `Cc1ccc(Oc2c(-c3ccccc3CN3CCCC3CN(C)C)cnn(C)c2=O)cn1` (centres unmarked) [TCMDC-135100], -4.022%.
Turning to `O=C(Nc1nc(-c2ccccn2)cs1)c1ccc(Br)s1` [TCMDC-123868], the “% Inhibition” value is reported as 65.77%.
Take `Oc1ccc(Cl)c2c1C(c1ccccc1)=NCC2` [TCMDC-137522]: the “% Inhibition” value is recorded as -9.659%.
Under `Cc1cccc2[nH]c(-c3cccc(-c4cccc(NC(=O)CCc5cnc[nH]5)c4)c3)nc12` [TCMDC-132158] stands -23.69%; under `CCn1c(Sc2ccc(C#N)c([N+](=O)[O-])c2)nnc1-c1ccc(Cl)cc1` [TCMDC-135597], 65%.
Turning to `CC(C)(C)C1CCC(CC2=C(C(=O)O)c3ccccc3C2=O)CC1` (centres unmarked) [TCMDC-137496], the “% Inhibition” value is on record as 8.625%.
As for `O=C(Nc1cccc(CN2CCCN(Cc3ccc(O)cc3)CC2)c1)c1cccc(F)c1` [TCMDC-141816], the “% Inhibition” value was found to be -13.75%.
Consider `CN(C)CC(=O)NCC(NCCCNc1cc(=O)c2ccccc2[nH]1)c1cc(Br)cc(Br)c1` (centres unmarked) [TCMDC-140314], for which the “% Inhibition” value is -36.64%.
Consider `CN(C)CCCc1cc2c(cc1Cl)CCN2C(=O)Nc1ccc(-c2ccncc2)c2ccccc12` [TCMDC-139215], for which the “% Inhibition” value is given as -22.47%.
Regarding `CCn1c(-c2nonc2N)nc2c(-c3ccc(CO)o3)ncc(OCCCN)c21` [TCMDC-133807], the “% Inhibition” value is recorded as -40.81%.
On to `O=C(/C=C/c1cccc(Br)c1)NCCCCCN1CCC(c2c[nH]c3ccccc23)CC1` [TCMDC-139233], for which the “% Inhibition” value is 3.439%.
For the molecule `CCOc1cc(C)ccc1C1CCN(CCN2CCC(CNC(=O)c3ccc(-c4ccc(C(F)(F)F)cc4)cc3)CC2)CC1` [TCMDC-138805], the “% Inhibition” value came to 96.77%.
For the molecule `Fc1ccc2[nH]c(-c3ccc(-c4ccc(CNCC5CCCO5)cc4)cc3)nc2c1.O=C(O)C(F)(F)F` (centres unmarked) [TCMDC-133097], the “% Inhibition” value was 36.17%.
For `O=S(=O)(c1ccccc1)n1ccc2cc(Nc3ncnc4cc(C#C[C@H]5CCCN5)sc34)ccc21` [TCMDC-138913], the “% Inhibition” value is on record as 83.41%.
On to `CCOc1cc(C(=O)NCc2ccc(Cl)c(Cl)c2)ccc1-c1nc2ccc(Cl)cc2[nH]1` [TCMDC-140903], for which the “% Inhibition” value was found to be 96.39%.
Consider `Cc1cccc(Cn2nc(-c3ccccc3)c(N3CCCCC3)cc2=O)c1` [TCMDC-125526], for which the “% Inhibition” value was determined as -20.8%.
As to `CC(=O)Nc1ccc(C(=O)Nc2cccc(-c3cccc(-c4nc5c(C)cccc5[nH]4)c3)c2)cn1` [TCMDC-136830], the “% Inhibition” value is -4.811%.
On to `COc1ccc(C2CC(c3cccs3)=NN2C(=O)COc2cccc(C(C)=O)c2)cc1OC` (centres unmarked) [TCMDC-125111], for which the “% Inhibition” value is given as -18.64%.
`CN(C)c1ccc(CN2CCC(NC(=O)c3ccc(-c4ccc(N(C)C)cc4)s3)CC2)cc1` [TCMDC-134331]: the “% Inhibition” value worked out at 56.81%.
Under `O=C(Cn1c(CCc2cccc(F)c2F)nc(=O)c2ccccc21)N(CCCN1CCCC1)Cc1ccc(-c2ccc(C(F)(F)F)cc2)cc1` [TCMDC-141055] stands 113.5%; under `CCOc1cc(C(=O)NCCN2CCCCC2)ccc1-c1nc2ccc(Cl)cc2[nH]1` [TCMDC-140913], 5.667%.
As for `Cc1cccc2[nH]c(-c3cccc(-c4ccc(NC(=O)C5CC(=O)Nc6ccccc65)cc4)c3)nc12` (centres unmarked) [TCMDC-137098], the figure is -77.35%.
In the case of `COc1ccc2nc(-c3ccccc3)cc(NN=Cc3ccncc3)c2c1` [TCMDC-142041], the “% Inhibition” value was -9.454%.
As for `Cc1oc(-c2ccc(Cl)cc2)cc1C(=O)NCCC1CCN(CCCCCNC(=O)/C=C/c2ccc(Cl)c(Cl)c2)CC1` [TCMDC-140009], the “% Inhibition” value is on record as 105.7%.
As to `Cc1cccc(Nc2nc(N[C@@H]3CCCNC3)nc3cc[nH]c(=O)c23)c1` [TCMDC-134835], the “% Inhibition” value is reported as -44.23%.
As for `CC(C)C[C@H]1C(=O)N[C@H](C2Cc3ccccc3C2)C(=O)N1[C@@H](C(=O)Nc1ccccc1OCc1ccccc1)c1ccc(F)cc1F` [TCMDC-138775], the figure is -10.16%.
In the case of `CC(C)N1CCN(c2ccc(OCCCN3CCN(c4cccc(Cl)c4Cl)CC3)c(C(F)(F)F)c2)CC1` [TCMDC-136647], the “% Inhibition” value worked out at -2.358%.
Turning to `Oc1ccc(CCCNc2nc(NCc3ccccc3-c3ccccc3)nc(NC3CCNCC3)n2)cc1` [TCMDC-133389], the “% Inhibition” value turned out to be 58.76%.
As for `CN1CCCc2ccc(NC(=O)c3cc(-c4ccc(Cl)cc4)cs3)cc2C1` [TCMDC-133946], the figure is 39.01%; as for `CC(C)(C)NC(=O)COC(=O)c1c2c(nc3ccccc13)C(=Cc1ccc3c(c1)OCO3)CCC2` [TCMDC-125143], 31.31%; as for `CCOc1ccc(-c2nonc2NC(=O)c2ccco2)cc1OCC` [TCMDC-125197], 3.347%.
Regarding `Cc1cnc2ccc(NS(=O)(=O)c3ccc4c(Cl)cccc4c3)cc2c1N1CCNCC1` [TCMDC-139558], the “% Inhibition” value is given as 37.46%.
Take `NC1=NC(c2ccccc2)N(c2ccc(Cl)c(Cl)c2)C(N)=N1` (stereo not drawn) [TCMDC-136305]: the “% Inhibition” value turned out to be 1.025%.
For the molecule `C#CCNCc1ccc(-c2ccc(-c3nc4cc(C(F)(F)F)ccc4[nH]3)s2)cc1.O=C(O)C(F)(F)F` [TCMDC-132805], the “% Inhibition” value was found to be -48.9%.
On to `CN1CCCN(c2ccnc3cc4c(cc23)N(C(=O)c2ccccc2Cl)CC4)CC1` [TCMDC-140239], for which the “% Inhibition” value is 27.46%.
Take `c1ccc(CNCc2cccc(-c3csc(-c4nc5ccccc5[nH]4)c3)c2)cc1` [TCMDC-132715]: the “% Inhibition” value turned out to be -5.062%.
As for `O=[N+]([O-])c1ccc(-n2nc(-c3cccnc3)n(Cc3ccco3)c2=S)c(Cl)c1` [TCMDC-135132], the “% Inhibition” value was 83.46%.
As for `NC1CCN(Cc2cccc(-c3ccc(-c4nc5ccc(F)cc5[nH]4)cc3)c2)C1` (centres unmarked) [TCMDC-133853], the figure is 40.4%; as for `c1cc(CNCC2CCCO2)cc(-c2cccc(-c3nc4ccccc4[nH]3)c2)c1` (centres unmarked) [TCMDC-133090], 0.6072%.
